Consider eight compounds from PubChem BioAssay.

The target of one experiment is Albumin (Bos taurus) (UniProt P02769). Description: compounds binding labelled BSA control protein – biochemical, small-molecule microarray, Alexa647 label, 635/667 nm fluorescence, artefact control for SMM control protein annotation, profiling panel (AID 1118).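 Note: score merges 667 nm emission intensity and signal-to-noise per printed compound spot.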 The conditions noted are these: BSA-A647 binding, fluorescence 635 nm, higher = more signal.
Chain of Albumin (Bos taurus) (P02769 whole entry, looked up): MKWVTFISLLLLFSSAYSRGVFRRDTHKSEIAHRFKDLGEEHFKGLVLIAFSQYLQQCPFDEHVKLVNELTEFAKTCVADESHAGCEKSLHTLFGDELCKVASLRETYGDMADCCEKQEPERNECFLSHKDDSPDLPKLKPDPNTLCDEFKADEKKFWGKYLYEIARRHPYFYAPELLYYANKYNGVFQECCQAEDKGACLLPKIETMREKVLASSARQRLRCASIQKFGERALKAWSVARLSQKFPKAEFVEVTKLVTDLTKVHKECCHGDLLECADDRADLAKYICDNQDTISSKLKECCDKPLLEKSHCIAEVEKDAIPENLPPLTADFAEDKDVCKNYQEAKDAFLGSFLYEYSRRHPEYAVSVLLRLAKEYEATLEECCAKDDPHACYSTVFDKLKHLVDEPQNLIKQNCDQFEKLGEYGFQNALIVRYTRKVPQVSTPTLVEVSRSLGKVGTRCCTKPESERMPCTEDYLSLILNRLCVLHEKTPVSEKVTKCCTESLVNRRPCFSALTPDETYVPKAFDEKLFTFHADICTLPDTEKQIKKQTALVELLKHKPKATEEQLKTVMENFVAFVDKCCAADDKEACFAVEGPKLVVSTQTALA
A short description of experiment [1]: probe aXIP binding to arrayed compounds – biochemical, NeuroSMM set, 635/667 nm fluorescence, primary screen (AID 1119).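 Note: probe is the protein aXip251-270 applied at 1 µg/mL to compound-printed slides; binding of probe to printed compounds measured as 667 nm fluorescence plus signal to noise.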 The conditions noted are these: small-molecule microarray, higher = more signal, called active from +8 up or from −8 down.
Experiment [2] is described as follows: probe aNOTCH3 binding on compound microarray – biochemical, small-molecule microarray, 635/667 nm fluorescence, primary screen (AID 1120).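 Note: probe is a biotin-tagged antibody raised against NOTCH3 rather than NOTCH3 protein; score merges spot fluorescence near 667 nm with spot signal to noise.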 The conditions noted are these: higher = more signal.
Experiment [3] in a line: probe aNOTCH2 binding on compound microarray – biochemical, small-molecule microarray, 635/667 nm fluorescence, primary screen (AID 1121).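 Note: score merges feature fluorescence read at 667 nm with its signal to noise.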 As to conditions: higher = more signal.
The target of experiment [4] is Carbonic anhydrase 2 (Homo sapiens) (UniProt P00918). In words: compounds binding carbonic anhydrase 2 – biochemical, small-molecule microarray, Alexa647-labelled CAII, profiling panel (AID 1122). The conditions noted are these: CAII-A647 binding fluorescence, higher = more signal.
The nature of experiment [5]: COS7 lysate on small-molecule microarray, probe aHis, 635 nm (AID 1123).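 Note: z-score combines 667nm fluorescence intensity with signal-to-noise per printed compound spot.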 The conditions noted are these: COS7 cell lysate, fluorescence, higher = more signal.
Experiment [6] is described as follows: probe aLAP1 signal on lysate-treated microarray – cell lysate, small-molecule microarray, COS7 lysate, primary screen (AID 1124).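 Note: lysate comes from COS7 cells expressing LAP1 and is applied at 0.3 µg/mL; score merges spot fluorescence near 667 nm with signal-to-noise over triplicate slides.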 The conditions noted are these: probe aLAP1, fluorescence, higher = more signal.
Another experiment concerns Sam68 (KHDRBS1). Description: compounds binding KHDRBS1 protein – biochemical, small-molecule microarray, 635 nm fluorescence, primary screen (AID 1125).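 Note: score merges 667 nm channel intensity with signal to noise over triplicate slides.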 The conditions noted are these: higher = more signal.
The subject of experiment [7] is Chordin-like protein 2 (CHRDL2). In words: compounds binding chordin-like 2 – biochemical, small-molecule microarray, 635 nm fluorescence, primary screen (AID 1126).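 Note: printed compound slides probed with Chrdl2 protein at 4 µg/mL for 1 h at 4 C; score merges 667 nm emission intensity with signal to noise over three replicate slides.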 The conditions noted are these: fluorescence 635 nm, higher = more signal.
Experiment [8] deals with Concanavalin-A (Canavalia ensiformis) (UniProt P02866). In words: compounds binding concanavalin A lectin – biochemical, small-molecule microarray, Alexa647 label, 635 nm, artefact control for SMM control protein annotation, primary screen (AID 1127).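 Note: z combines 667 nm emission intensity with signal-to-noise across three replicate slides.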 As to conditions: ConA-A647 binding fluorescence, higher = more signal.
Chain of Concanavalin-A (Canavalia ensiformis) (P02866 whole entry, looked up): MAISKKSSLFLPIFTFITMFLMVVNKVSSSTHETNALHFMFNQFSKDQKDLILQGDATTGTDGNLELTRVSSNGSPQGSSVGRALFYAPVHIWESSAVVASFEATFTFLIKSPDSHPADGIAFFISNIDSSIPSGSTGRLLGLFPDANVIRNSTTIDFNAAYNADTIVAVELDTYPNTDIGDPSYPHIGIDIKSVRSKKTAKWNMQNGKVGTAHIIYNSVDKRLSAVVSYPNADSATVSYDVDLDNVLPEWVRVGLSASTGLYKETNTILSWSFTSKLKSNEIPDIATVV
The nature of experiment [9]: compounds binding Alexa647 anti-His antibody – biochemical, small-molecule microarray, 635 nm fluorescence, artefact control for SMM control protein annotation, primary screen (AID 1128).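 Note: score merges feature fluorescence with signal-to-noise for each printed compound spot.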 The conditions noted are these: higher = more signal.
Experiment [10] relates to Human papillomavirus type 1a E7 protein (residues 1-88). Description: HPV1a E7 small-molecule binders, primary screen, biochemical, small-molecule microarray, residues 1-88, 635 nm (AID 1129). As to conditions: small-molecule microarray binding, fluorescence 635 nm; higher = more signal.
Experiment [11] has as its target Focal adhesion kinase 1 (Homo sapiens) (UniProt Q05397). Description: PTK2 protein binding on printed compound slides – biochemical, small-molecule microarray, 635/667 nm fluorescence, BSA, DTT, primary screen (AID 1130).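 Note: composite of spot emission at 667 nm and signal to noise over triplicate slides.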 As to conditions: 635 nm fluorescence, higher = more signal.
In experiment [12] the test system is Fibrinogen (Alexa647-labelled). In words: Alexa647-fibrinogen binding to printed small molecules – biochemical, small-molecule microarray, 635/667 nm fluorescence, artefact control for SMM control-protein annotation, profiling panel (AID 1131).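 Note: z-score merges 667 nm fluorescence with per-spot signal-to-noise over triplicate slides.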 As to conditions: fibrinogen-A647 binding fluorescence, higher = more signal.
Experiment [13] deals with Follistatin (Homo sapiens) (UniProt P19883). Description: FST protein binding to printed compounds – biochemical, small-molecule microarray, 635/667 nm fluorescence, primary screen (AID 1132). As to conditions: 635 nm fluorescence, higher = more signal.
Chain of Follistatin (Homo sapiens) (P19883 whole entry, looked up): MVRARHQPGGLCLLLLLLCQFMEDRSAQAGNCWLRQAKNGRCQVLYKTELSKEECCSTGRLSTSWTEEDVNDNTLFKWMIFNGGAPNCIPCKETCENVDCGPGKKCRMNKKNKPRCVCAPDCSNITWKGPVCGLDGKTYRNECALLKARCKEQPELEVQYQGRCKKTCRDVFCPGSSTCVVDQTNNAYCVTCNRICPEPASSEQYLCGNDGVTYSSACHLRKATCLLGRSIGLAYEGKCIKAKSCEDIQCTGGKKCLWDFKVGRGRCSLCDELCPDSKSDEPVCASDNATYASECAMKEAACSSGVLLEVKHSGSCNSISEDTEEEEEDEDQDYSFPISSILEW
For experiment [14], the target named is Fibroblast growth factor 2 (Homo sapiens) (UniProt P09038). In words: basic fibroblast growth factor binding to printed compounds – biochemical, small-molecule microarray, 635/667 nm fluorescence, primary screen (AID 1133). The conditions noted are these: FGF2, fluorescence 635/667, higher = more signal.
Chain of Fibroblast growth factor 2 (Homo sapiens) (P09038 whole entry, looked up): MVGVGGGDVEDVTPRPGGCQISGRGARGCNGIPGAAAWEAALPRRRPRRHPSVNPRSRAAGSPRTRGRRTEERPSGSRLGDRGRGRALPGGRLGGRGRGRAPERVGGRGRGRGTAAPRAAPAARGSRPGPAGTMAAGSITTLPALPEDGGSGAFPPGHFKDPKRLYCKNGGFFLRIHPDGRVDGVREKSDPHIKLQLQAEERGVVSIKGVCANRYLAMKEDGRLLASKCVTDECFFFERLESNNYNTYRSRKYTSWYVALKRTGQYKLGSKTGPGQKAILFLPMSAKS
Experiment [15] can be described thus: JC-1 mitochondrial potential readout, lung cancer cells – cell-based, A549, JC-1 fluorescence, basal, 24 h, 100 nL, profiling panel (AID 1138).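 Note: A549 lung adenocarcinoma cells under basal conditions with no added stimulus; test concentration not given here.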 As to conditions: higher = more signal.
Another experiment has as its system Lefty1. Description: Lefty1 protein binding to printed compounds – biochemical, small-molecule microarray, 635/667 nm fluorescence, primary screen (AID 1139). As to conditions: fluorescence 635/667, higher = more signal.
In experiment [16] the test system is wheat germ agglutinin (Triticum aestivum), Alexa647-labelled. Description: Alexa647-WGA lectin binding to printed small molecules – biochemical, small-molecule microarray, 635/667 nm fluorescence, artefact control for SMM control-protein annotation, profiling panel (AID 1140).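 Note: score merges 667 nm feature emission with signal to noise over triplicate slides.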 As to conditions: WGA-A647 binding, 635 nm fluorescence, higher = more signal.
Experiment [17] deals with Luciferin 4-monooxygenase (Photinus pyralis) (UniProt P08659). Description: inhibition of purified Photinus pyralis luciferase – biochemical, luminescence, purified enzyme, 2006 set, primary screen (AID 1141).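 Note: cell-free assay with purified firefly luciferase at 100 ng per well in PBS; test concentration not given here.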 As to conditions: purified firefly luciferase, SteadyGlo luminescence, 30 min; higher = more signal, called active from +8 up or from −8 down.
Chain of Luciferin 4-monooxygenase (Photinus pyralis) (P08659 whole entry, looked up): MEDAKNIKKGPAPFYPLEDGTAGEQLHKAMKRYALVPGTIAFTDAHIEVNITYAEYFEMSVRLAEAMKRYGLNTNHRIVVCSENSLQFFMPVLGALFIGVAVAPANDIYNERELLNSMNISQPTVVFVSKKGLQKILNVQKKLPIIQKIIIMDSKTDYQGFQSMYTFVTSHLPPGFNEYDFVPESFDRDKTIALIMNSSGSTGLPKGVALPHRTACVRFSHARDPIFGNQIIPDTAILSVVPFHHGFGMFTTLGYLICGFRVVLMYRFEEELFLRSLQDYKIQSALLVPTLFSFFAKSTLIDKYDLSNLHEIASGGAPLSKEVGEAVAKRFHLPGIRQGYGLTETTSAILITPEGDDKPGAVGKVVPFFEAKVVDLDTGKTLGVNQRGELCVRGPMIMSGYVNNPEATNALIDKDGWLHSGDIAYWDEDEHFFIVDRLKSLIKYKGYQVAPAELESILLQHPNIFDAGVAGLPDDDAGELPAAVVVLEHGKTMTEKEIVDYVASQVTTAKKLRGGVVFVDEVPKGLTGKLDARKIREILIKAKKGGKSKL

Activity calls are given as the source filed them.

Chain of Focal adhesion kinase 1 (Homo sapiens) (Q05397 whole entry, looked up): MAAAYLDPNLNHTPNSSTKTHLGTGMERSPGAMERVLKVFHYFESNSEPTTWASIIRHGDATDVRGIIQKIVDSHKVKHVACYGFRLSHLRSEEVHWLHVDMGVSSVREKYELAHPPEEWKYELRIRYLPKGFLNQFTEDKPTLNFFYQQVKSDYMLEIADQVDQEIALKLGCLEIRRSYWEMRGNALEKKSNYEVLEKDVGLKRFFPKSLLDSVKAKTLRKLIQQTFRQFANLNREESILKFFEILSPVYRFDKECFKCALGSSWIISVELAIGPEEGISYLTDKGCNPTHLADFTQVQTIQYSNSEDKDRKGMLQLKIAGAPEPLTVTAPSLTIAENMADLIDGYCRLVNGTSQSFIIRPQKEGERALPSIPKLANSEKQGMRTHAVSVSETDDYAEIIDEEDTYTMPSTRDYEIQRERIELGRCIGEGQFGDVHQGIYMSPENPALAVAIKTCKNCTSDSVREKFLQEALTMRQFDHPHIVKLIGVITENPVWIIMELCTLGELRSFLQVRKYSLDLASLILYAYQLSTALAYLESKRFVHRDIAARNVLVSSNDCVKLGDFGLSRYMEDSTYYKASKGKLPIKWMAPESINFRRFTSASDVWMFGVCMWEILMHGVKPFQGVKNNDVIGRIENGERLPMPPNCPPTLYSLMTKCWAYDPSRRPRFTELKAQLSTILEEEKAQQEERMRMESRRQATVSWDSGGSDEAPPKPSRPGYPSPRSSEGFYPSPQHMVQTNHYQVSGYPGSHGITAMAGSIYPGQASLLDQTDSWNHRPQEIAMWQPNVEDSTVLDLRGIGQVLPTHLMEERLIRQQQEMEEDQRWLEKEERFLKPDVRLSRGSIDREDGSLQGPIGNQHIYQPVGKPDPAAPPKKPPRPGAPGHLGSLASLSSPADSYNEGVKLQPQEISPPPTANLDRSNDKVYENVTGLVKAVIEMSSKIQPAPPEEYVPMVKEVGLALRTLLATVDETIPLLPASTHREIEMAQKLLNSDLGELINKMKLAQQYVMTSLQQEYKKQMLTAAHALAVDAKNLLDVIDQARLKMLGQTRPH

In the case of `COCCCNC(=O)[C@@]1(c2ccc([N+](=O)[O-])cc2)CC(=O)N(C2CCCCC2)[C@@H]1c1ccc(CO)cc1I`, the composite z-score was -0.102 with Albumin (Bos taurus); -0.095 in [2]; 0.0409 in experiment [3]; 0.427 in experiment [4]; 2.23 in experiment [5]; 0.426 in experiment [6]. Moreover, the composite z-score with Sam68 (KHDRBS1) came to 1.03; in [7], 0.151; in [8] it was 1.14; in experiment [9], 3.3; in experiment [10] it was 1.2; in experiment [11], 0.964. In addition, the composite z-score in [12] turned out to be 0.014; in experiment [13], 1.45; in [14], 1.44; in the experiment on Lefty1, 0.418; in [16] it was 0.524. Also, the composite Z-score in experiment [1] was 2.09 (inactive). The z-score in experiment [15] is 2.77; in [17], -0.883 (inactive).
Turning to `COC(=O)C(CC#Cc1ccc2c(c1)[C@]1(C(=O)N2)[C@H](C(=O)N2CCN(c3ncccn3)CC2)[C@H]2C(=O)O[C@H](c3ccccc3)[C@H](c3ccccc3)N2[C@@H]1c1ccc(O)cc1)C(=O)OC`, the composite z-score in the experiment with Albumin (Bos taurus) is -0.542; in experiment [2], 0.972; in experiment [3], 0.279; in experiment [4] it was 0.636; in experiment [5], 2.38; in experiment [6], 0.97. The composite z-score came to 1.28 with Sam68 (KHDRBS1); 1.08 in experiment [7]; 1.21 in [8]; 1.19 in experiment [9]; 1.25 in experiment [10]; 0.904 in experiment [11]. Besides, the composite z-score was found to be 0.951 in [12]; 1.43 in experiment [13]; 1.57 in experiment [14]; 1.03 with Lefty1; 1.36 in [16]. Besides, the composite Z-score in [1] is 0.939 (inactive). Moreover, the z-score was -0.877 in [15] and -0.178 (inactive) in experiment [17].
`CN1C2C=C(c3ccc(CO)cc3)C(C3C(=O)N(C(N)=O)C(=O)C32)C1C1CC1` (stereo not given): the composite z-score with Albumin (Bos taurus) is -0.43; in experiment [2], -0.206; in [3] it was -0.146; in experiment [4] it was -0.117; in [5], 0.151; in [6], -0.262. For the same compound, the composite z-score with Sam68 (KHDRBS1) was 0.267; in experiment [7], -0.0733; in [8] it was 0.688; in experiment [9], 0.573; in [10], -0.241; in [11], -0.215. For the same compound, the composite z-score is 0.586 in [12]; -0.189 in [13]; -0.379 in [14]; -0.72 with Lefty1; 0.239 in experiment [16]. For the same compound, the composite Z-score in [1] is -0.378 (inactive). For the same compound, the values for the z-score in [15] and in experiment [17] were -0.572 and -0.0168 (inactive), respectively.
On to `NCCCCCCNC(=O)[C@@H]1C[C@@H]2C(=O)NCC(=O)N2[C@@H]1c1cccc(OCCO)c1`, for which the composite z-score with Albumin (Bos taurus) was 0.432; in [2], 0.155; in experiment [3] it was 0.0001; in [4] it was 0.695; in experiment [5], 1.47; in experiment [6], 0.758. The composite z-score in the experiment with Sam68 (KHDRBS1) is 1.2; in experiment [7], 1.18; in experiment [8], 0.828; in experiment [9], -0.207; in experiment [10], 1.23; in [11] it was 1.36. The composite z-score in [12] worked out at 0.416; in experiment [13], 1.46; in experiment [14] it was 1.6; with Lefty1, 1.52; in [16], 0.917. Besides, the composite Z-score in experiment [1] is 0.671 (inactive). For the same compound, the z-score in experiment [15] was 1.21; in [17], -1.66 (inactive).
Take `COCCCNC(=O)[C@]1(Cc2ccccc2N=[N+]=[N-])N=C(c2ccc(OCCCO)cc2)O[C@@H]1c1ccccc1`: the composite z-score is 0.894 with Albumin (Bos taurus); 0.619 in [2]; 0.308 in experiment [3]; 0.304 in experiment [4]; 2.85 in [5]; 0.536 in [6]. Besides, the composite z-score with Sam68 (KHDRBS1) was 1.3; in experiment [7], -0.586; in [8], 1.11; in experiment [9], 2.96; in experiment [10], 1.24; in experiment [11], 1.05. For the same compound, the composite z-score is 0.977 in [12]; 1.25 in experiment [13]; 0.94 in experiment [14]; -0.252 in the experiment with Lefty1; 1.3 in experiment [16]. In experiment [1], the composite Z-score was 0.522 (inactive). The z-score in experiment [15] is 2.2; in experiment [17], -1.9 (inactive).
Consider `C=C(/C=C\CNS(=O)(=O)c1ccc(C)cc1)[C@H](O)[C@H]1CCCN1S(=O)(=O)c1ccccc1[N+](=O)[O-]`, for which the composite z-score is 0.678 with Albumin (Bos taurus); 0.0026 in experiment [2]; -0.147 in [3]; 0.319 in [4]; 0.119 in experiment [5]; -0.538 in [6]. Besides, the composite z-score in the experiment with Sam68 (KHDRBS1) is 0.127; in experiment [7], 0.411; in [8], 0.152; in [9], 0.721; in experiment [10], 0.427; in experiment [11], 0.445. In addition, the composite z-score in experiment [12] turned out to be 0.191; in [13], 0.216; in experiment [14], 0.272; in the experiment with Lefty1, 0.177; in [16], 0.878. The composite Z-score in experiment [1] is -0.429 (inactive). Further, the z-score in experiment [15] was -0.321; in experiment [17], -1.1 (inactive).
With `COCCOC(=O)N1C(=O)[C@@]2(c3cc(C#CCNC(N)=O)ccc31)[C@H](C(=O)N1CCN(c3ncccn3)CC1)[C@H]1C(=O)O[C@H](c3ccccc3)[C@H](c3ccccc3)N1[C@@H]2c1ccc(O)cc1`, the composite z-score in the experiment with Albumin (Bos taurus) is 0.526; in experiment [2], -0.457; in experiment [3], -0.292; in experiment [4] it was 0.371; in experiment [5], -0.864; in [6], 0.555. In addition, the composite z-score in the experiment with Sam68 (KHDRBS1) is -0.396; in experiment [7], -0.956; in experiment [8] it was -0.785; in [9], -0.031; in experiment [10], -0.937; in experiment [11], -0.305. In addition, the composite z-score is -1 in experiment [12]; -0.974 in [13]; -0.623 in experiment [14]; -1.19 with Lefty1; 0.0548 in experiment [16]. In addition, the composite Z-score in experiment [1] is -0.453 (inactive). Further, the figures for the z-score in experiment [15] and in [17] were 0.284 and 0.0121 (inactive), respectively.
On to `CCCC[C@@H](O)C1=C(C)Cn2c(=O)n(-c3ccccc3)c(=O)n2[C@H]1CO`, for which the composite z-score is 0.138 with Albumin (Bos taurus); -0.0647 in [2]; -0.219 in experiment [3]; -0.313 in experiment [4]; 0.332 in experiment [5]; -0.0242 in experiment [6]. Moreover, the composite z-score with Sam68 (KHDRBS1) was -0.92; in [7], 0.24; in [8] it was -0.827; in experiment [9] it was -0.237; in experiment [10], -0.432; in experiment [11], -0.137. Also, the composite z-score is -0.926 in experiment [12]; -0.355 in [13]; 0.0632 in experiment [14]; 0.0378 in the experiment with Lefty1; 0.502 in [16]. The composite Z-score in experiment [1] was -0.301 (inactive). In addition, the z-score was 2.01 in [15] and -1.32 (inactive) in experiment [17].
